Laboratory results reported in PubChem BioAssay (EPA / NIEHS).
Inconclusive results are not listed. Activity calls are given as the source filed them. The calls were made as follows: active = hit-call score of the fitted dose curve at least 0.9, where 1 is the maximum; inconclusive = response in the unintended direction; inactive = score below 0.9.

Key:
[1] = TOX21_p53_BLA_p2_viability: Viability Assessment in the Tox21 HCT-116 p53 Agonism Beta-lactamase Assay, Phase 2 (AID 2283591);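 also: compound exposure lasted 16 h at 37 °C; actives lower the ATP signal meaning cytotoxicity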
Procedure, shortened: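 Cytotoxicity readout: CellTiter-Glo ATP luminescence, 30 min at room temperature, after the beta-lactamase read. Cells were HCT116 exposed 16 h at 37C to compounds pin-transferred at 217-fold dilution from DMSO stocks.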

[2] = molecular target: Cellular tumor antigen p53 (Homo sapiens) (UniProt P04637); assay: TOX21_p53_BLA_p2_ratio: Tox21 HCT-116 p53 Agonism Beta-lactamase Assay, Ratio, Phase 2 (AID 2283592)
Cellular tumor antigen p53 (Homo sapiens), sequence (P04637 whole entry, looked up): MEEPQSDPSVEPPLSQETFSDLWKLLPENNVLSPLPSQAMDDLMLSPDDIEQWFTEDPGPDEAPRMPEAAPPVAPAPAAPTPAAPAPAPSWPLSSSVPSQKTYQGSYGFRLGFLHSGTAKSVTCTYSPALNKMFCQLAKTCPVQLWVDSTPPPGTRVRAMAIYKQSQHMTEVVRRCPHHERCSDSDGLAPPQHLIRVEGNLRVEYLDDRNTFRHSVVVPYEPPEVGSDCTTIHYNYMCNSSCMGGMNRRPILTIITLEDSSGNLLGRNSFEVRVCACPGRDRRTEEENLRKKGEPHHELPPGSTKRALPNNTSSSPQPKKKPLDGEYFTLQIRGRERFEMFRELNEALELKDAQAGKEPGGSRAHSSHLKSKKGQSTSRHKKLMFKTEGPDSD
Procedure, shortened: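 Read-out is the blue/green (460/530 nm, 405 nm excitation) ratio after 2 h CCF4-AM loading, fitted as gain versus DMSO. Compounds, pinned at 217-fold dilution from DMSO stocks, stayed 16 h on HCT-116 beta-lactamase reporter cells seeded 5 h earlier.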

[3] = molecular target: Cellular tumor antigen p53 (Homo sapiens) (UniProt P04637); assay: TOX21_p53_BLA_p3_ratio: Tox21 HCT-116 p53 Agonism Beta-lactamase Assay, Ratio, Phase 3 (AID 2283596)
Procedure, shortened: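 Cells were seeded at 4000/well, rested 5 h at 37C, then dosed with DMSO compound solutions (217-fold dilution) for 16 h. CCF4-AM substrate was loaded for 2 h at room temperature, and the 460/530 nm emission ratio was fitted for gain of signal versus DMSO.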

[4] = TOX21_p53_BLA_p5_viability: Viability Assessment in the Tox21 HCT-116 p53 Agonism Beta-lactamase Assay, Phase 5 (AID 2283600)
Procedure, shortened: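 Viability came from CellTiter-Glo ATP luminescence, read after 30 min at room temperature. Before this, HCT-116 p53-bla cells (4000/well) had 16 hours of compound exposure at 37C, with DMSO stocks diluted 217-fold on transfer.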

[5] = molecular target: Cellular tumor antigen p53 (Homo sapiens) (UniProt P04637); assay: TOX21_p53_BLA_p4_ratio: Tox21 HCT-116 p53 Agonism Beta-lactamase Assay, Ratio, Phase 4 (AID 2283601)
Procedure, shortened: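 Signal is the blue/green (460nm/530nm) ratio of cleaved versus uncleaved CCF4-AM substrate, read after 2 h substrate loading. Cells were HCT116 carrying the p53-responsive beta-lactamase reporter, dosed 16 h at 37C, 5% CO2; CellTiter-Glo measured in parallel.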

[6] = TOX21_p53_BLA_p4_viability: Viability Assessment in the Tox21 HCT-116 p53 Agonism Beta-lactamase Assay, Phase 4 (AID 2283597);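 also: hits lower the luminescence signal meaning cytotoxicity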
Procedure, shortened: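 Cytotoxicity as reduced cellular ATP (CellTiter-Glo luminescence, 30 min room temperature), measured in the same wells following the CCF4 FRET p53 reading. Human HCT-116 cells received compounds in DMSO (217-fold dilution) for 16 h.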

[7] = molecular target: Cellular tumor antigen p53 (Homo sapiens) (UniProt P04637); assay: TOX21_p53_BLA_p5_ratio: Tox21 HCT-116 p53 Agonism Beta-lactamase Assay, Ratio, Phase 5 (AID 2283599)
Procedure, shortened: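 Beta-lactamase reporter ratio (blue 460 nm over green 530 nm, 405 nm excitation) after 2 h CCF4-AM loading, in HCT-116 cells exposed 16 h at 37 C to compounds pinned at 217-fold dilution. Increases relative to DMSO baseline scored.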

Measured: outcome

O=C(Cn1ccnc1[N+](=O)[O-])NCc1ccccc1
not listed: [6] | [7]
inactive: all other assays above

CCCCOCCOC(=O)COc1cc(Cl)c(Cl)cc1Cl
inactive: [1] | [2] | [6]

Cc1cc(C)cc(OCC2CNC(=O)O2)c1 (centres undefined)
inactive: [1] | [2] | [3] | [5]

COc1cccc(OC)c1C(=O)N[C@@H]1C(=O)N2[C@@H]1SC(C)(C)[C@@H]2C(=O)O
not listed: [6] | [7]
inactive: all other assays above

Oc1ccc(O)c2c(O)cccc12
not listed: [6] | [7]
inactive: all other assays above

COc1ccc(C)cc1
not listed: [6] | [7]
inactive: all other assays above

CN(CC1(C)CCCO1)S(=O)(=O)c1ccc(Cl)c(S(N)(=O)=O)c1 (centres undefined)
not listed: [6] | [7]
inactive: all other assays above

Cc1cn([C@H]2C[C@H](F)[C@@H](CO)O2)c(=O)[nH]c1=O
not listed: [6] | [7]
inactive: all other assays above

c1ccc(CCNc2nc(-c3ccccc3)cs2)cc1
not listed: [3] | [5]
inactive: all other assays above

CCOC(=O)[C@H](CCc1ccccc1)N[C@H]1CCCN2CCC[C@@H](C(=O)O)N2C1=O
not listed: [3] | [4]
inactive: all other assays above

CC(COc1ccc(C(C)(C)C)cc1)OS(=O)OCCCl (centres undefined)
not listed: [3]
inactive: all other assays above

Nc1ccccn1
not listed: [3]
inactive: all other assays above

O=C(O)c1cccc(O)c1
not listed: [3] | [4]
inactive: all other assays above

O=S(=O)(O)CCS
not listed: [3]
inactive: all other assays above

CC1=C2[C@@H]([C@H](C)CC[C@H]2/C=C(\C)C(=O)O)[C@H](O)C1
not listed: [3] | [4]
inactive: all other assays above

COc1nc(N)nc2nc[nH]c12
inactive: [1] | [2] | [6] | [4]

CN1CCCN=C1COC(=O)C(O)(c1ccccc1)C1CCCCC1 (centres undefined)
not listed: [3] | [4]
inactive: all other assays above

CN1CCC(CN2c3ccccc3Sc3ccccc32)C1 (centres undefined)
inactive: [1] | [2] | [6] | [7]

CCc1cn([C@H]2C[C@H](O)[C@@H](CO)O2)c(=O)[nH]c1=O
not listed: [3]
inactive: all other assays above

O=S(=O)(Cl)c1c(Cl)cccc1Cl
not listed: [3]
inactive: all other assays above

O=C(CCCN1CCN2CCCC2C1)c1ccc(F)cc1 (centres undefined)
inactive: [1] | [2] | [6]

CC[C@@H](C)[C@@H](N)C(=O)O
inactive: [1] | [2] | [6] | [7]

CCCCCOC(=O)Nc1nc(=O)n([C@@H]2O[C@H](C)[C@@H](O)[C@H]2O)cc1F
not listed: [3]
inactive: all other assays above

CO[C@H]1O[C@H](CO)[C@@H](O)[C@H](O)[C@H]1O
inactive: [1] | [2] | [6]

Oc1ccccc1C=NCc1ccccc1
not listed: [3]
inactive: all other assays above

CCN1CCC[C@H]1CNC(=O)c1c(O)c(Cl)cc(Cl)c1OC
not listed: [3] | [5]
inactive: all other assays above

O=C=Nc1ccc(Cl)c(Cl)c1
not listed: [3]
inactive: all other assays above

CC(=O)c1cc(C)oc1C
not listed: [3]
inactive: all other assays above

CC(O)CN(C)C (centres undefined)
not listed: [3] | [4]
inactive: all other assays above

Cc1cc(Cl)c(C)cc1Cl
not listed: [3] | [4]
inactive: all other assays above

CCCCCC1Nc2cc(C(F)(F)F)c(S(N)(=O)=O)cc2S(=O)(=O)N1 (centres undefined)
not listed: [3] | [5]
inactive: all other assays above
